High-throughput results as filed in PubChem BioAssay.
In the library only some 2% were active in any assay of this set; here they are far more common.
Abeta rescue: restores growth of yeast expressing A-beta42 peptide; yeast expressing A-beta42, growth rescue, OD600, 48 h; response scale: 0% DMSO, 100% iron-clioquinol control; Potency, µM (highest dose often 46.1 µM), hits mostly activators; 410,000 tested, 0.063% active; AID 1347071; also: potency is read from the fitted curve at half-maximal effect; nearly all actives have a fitted effect of over 55% in size
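Growth rescue measured by 600 nm absorbance after 48 h yeast culture at 30 C with compound. Values normalized between DMSO and an equimolar ferric chloride plus clioquinol control.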
LDHA block: blocks human lactate dehydrogenase A; purified LDHA, NADH/diaphorase-resazurin fluorescence; hits give low values; P00338; 480,000 tested, 0.15% active; activity change, % (values are at about 110 or 230 µM); in the data active = activity change below about -30%; inconclusive = mostly about -25% to -30%;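 also: plate controls were DMSO wells for no effect and wells without enzyme for full effect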
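Resorufin fluorescence (ex540/em590), read at 0 and 20 min after diaphorase/resazurin addition, reports the NADH left after a 5 min room-temperature reaction of 2 nM human LDH5 with 0.06 mM NADH and 0.2 mM pyruvate.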
FUS yeast rescue: FUS proteinopathy suppression in yeast; S. cerevisiae FUS-expressing, growth rescue, OD600, 24 h; Potency, µM (series often up to 76.6 µM), usual class: activators; 390,000 tested, 0.24% active; AID 1347120;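 also: potency is read from the fitted curve at half-maximal effect; plate controls were DMSO vehicle for no effect and reference control for full effect; nearly all actives have a fitted effect of over 55% in size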
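Yeast FUS proteinopathy model; galactose-induced FUS (2%), starting OD 0.005. Cpds in dilution series, 24hr, 30C, 99% humidity. Abs 600 nm growth. Pos ctrl CP55940 (top 92uM final); neg ctrl DMSO.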
IDH1 R132H inh: human IDH1 R132H inhibition; 390,000 tested, 0.093% active; Potency, µM (highest dose often 76.6 µM), without a hit: top-dose activity change, negative = inhibition, usual class: inhibitors; IDH1-R132H enzyme, NADPH consumption, diaphorase/resazurin fluorescence; AID 602179; O75874; also: potency is read from the fitted curve at half-maximal effect; % is scaled to controls: 0 for no effect and ±100 for the full control effect; nearly all actives have a fitted effect of over 65% in size
Target sequence (O75874 whole entry R132H, stated change not applied): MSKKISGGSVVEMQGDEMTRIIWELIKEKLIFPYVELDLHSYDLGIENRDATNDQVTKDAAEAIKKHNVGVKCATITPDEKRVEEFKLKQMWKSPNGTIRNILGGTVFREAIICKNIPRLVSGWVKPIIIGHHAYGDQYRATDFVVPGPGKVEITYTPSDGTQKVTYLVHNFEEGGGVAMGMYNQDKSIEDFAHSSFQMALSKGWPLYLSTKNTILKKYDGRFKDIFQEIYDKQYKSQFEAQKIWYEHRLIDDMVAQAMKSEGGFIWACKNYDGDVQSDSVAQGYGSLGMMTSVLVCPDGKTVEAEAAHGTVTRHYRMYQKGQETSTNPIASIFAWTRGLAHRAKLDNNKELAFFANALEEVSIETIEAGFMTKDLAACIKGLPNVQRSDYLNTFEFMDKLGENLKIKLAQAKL
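IDH1-R132H (0.5 ug/mL) preincubated 30 min with compound, then NADPH (0.016 mM) and alpha-KG (2 mM) added; 80 min at RT, pH 7.5. Remaining NADPH coupled via diaphorase/resazurin to fluorescence (540/590 nm); concentration-response curves normalized to no-enzyme control.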
aSyn rescue: inhibitors of alpha-synuclein toxicity in yeast; Potency, µM (series often up to 46.1 µM), inactives show at the highest dose growth rescue (activation), actives largely listed as activators; 370,000 tested, 0.14% active; Yeast expressing alpha-synuclein, growth rescue, BacTiter-Glo, 24 h; AID 652106; also: potency is read from the fitted curve at half-maximal effect; % of control where 0% means no effect; nearly all actives have a fitted effect of over 65% in size
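Readout is rescue of growth in alpha-synuclein-expressing yeast, so inhibitors of toxicity appear as activators. Growth after 24 hr at 30 deg C in galactose medium is quantified by luminescence.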
TDP-43 yeast inh: rescues yeast growth from TDP-43 toxicity; Potency, µM (series often up to 46.1 µM), inactives show at the highest dose growth rescue (activation), most hits filed as activators; TDP-43 expressing yeast growth rescue, BacTiter-Glo, 24 h; 410,000 tested, 1.8% active; also: potency is read from the fitted curve at half-maximal effect; % of control where 0% means no effect; nearly all actives have a fitted effect of over 50% in size
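Readout is BacTiter-Glo luminescence of cell growth, so inhibitors register as activators. TDP-43-expressing yeast at OD600=0.02 in galactose medium, after raffinose pregrowth to mid-log, were incubated with compound for 24 hr at 30 deg C.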
The depositor's hits bear a star; i = inactive; ? = inconclusive; / = not tested or not shown; ! = repeats disagree. Unless noted, calls follow the shape of the dose curve; as a rule, active = well fitted curve in the direction sought with a large enough effect; inconclusive = small, poorly fitted or top-dose-only effect, or another doubt; inactive = no such curve, though single readings can be large; an effect the other way counts as inactive or inconclusive.

SMILES | Abeta rescue | LDHA block | FUS yeast rescue | IDH1 R132H inh | aSyn rescue | TDP-43 yeast inh
Cc1ccc(C(=O)NC(=S)NNC(=O)c2ccc(NC(=O)c3ccccc3)cc2)cc1 | / | -16.2 | / | / | / | /
O=C(NCCC1=CCCCC1)C1CCN(C(=O)N2CCOc3ccc(Cl)cc32)CC1 | ? | 4.8 | i | 20.5% | / | 28.2µM*
Cc1ccc(OCc2nc3ccccc3n2C(C(=O)Nc2c(C)cccc2C)C2CC2)cc1 (stereo not given) | i | 5.5 | 8.91µM* | / | -0.8% | -16.8%
C=C1CCN(c2ccc(C(=O)O)cc2[N+](=O)[O-])CC1 | i | 4.8 | i | 7.0% | -31.0% | ?
COc1ccc(C2C(C#N)=C(N)N(c3cccnc3)C3=C2C(=O)CCC3)cc1Cn1cc([N+](=O)[O-])cn1 (stereo not given) | i | 15.5 | ? | 2.4% | 0.5% | -3.3%
O=C(Nc1ccccc1)N1CCN(c2ccc(F)cc2)CC1 | i | 4.1 | i | 1.6% | 0.2% | 6.3%
FC(F)(F)c1cccc(-n2nnnc2C2(NC3CCCCC3)CCCC2)c1 | / | -1.4 | / | / | / | /
COc1ccc(C/C(N)=N/OC(=O)c2cccs2)cc1 | i | -1.4 | i | 1.1% | -36.5% | 15.8µM*
C/C(=N\Nc1nc2c(s1)CCCC2)c1ccccc1 | i | 9.9 | ? | 6.9% | 7.1% | 20µM*
COc1ccc(/C(N)=N/OC(=O)c2cccs2)cc1OC | i | -5.2 | i | 7.0% | 3.4% | 22.4µM*
Cc1ccc(C2=CCN(C)C(=O)N2c2ccccc2)cc1 | / | / | i | / | / | /
CCOc1ccccc1CN1CCC(N2CCOCC2)CC1 | i | -31.3* | i | 8.8% | -3.4% | -3.2%
FC(F)(F)c1cccc(N/N=C/c2cccs2)c1 | / | 0.7 | / | / | / | /
O=C(Nc1ccc(Cl)c(Cl)c1)N1CCCCCC1 | i | -1.1 | i | 4.5% | 0.2% | 7.9%
CCC1(CC)NC(=O)N(Cc2coc(-c3ccc(Cl)cc3)n2)C1=O | / | -12.4 | / | / | / | /
CC1(C(=O)Nc2cccc(C(F)(F)F)c2)Cc2ccccc2C(=O)O1 (stereo not given) | i | 0.5 | i | -1.5% | / | 35.5µM*
Cc1ccc(NC2=C(Cl)C(=O)OC2OC(C)C)cc1 (stereo not given) | i | -10.1 | i | -5.2% | -5.3% | ?
Cc1cc(OCc2cc(C(=O)N(C)C3CCOC3)no2)cc(C)c1Cl (stereo not given) | i | 1.3 | i | 14.1% | 11.3% | 12.6µM*
O=C(COc1ccccc1)OCc1csc(Nc2ccccc2)n1 | i | -15.5 | i | 0.0% | -5.5% | 8.6%
COc1cccc(C(CNC(=O)c2ccc(S(=O)(=O)Nc3ccc(C)cc3)cc2)N(C)C)c1 (stereo not given) | / | -1.4 | / | / | / | /
Cc1cc(OCc2cc(C(=O)N(C)Cc3nonc3C)no2)cc(C)c1Cl | 14.1µM* | -2.1 | i | 3.8% | 16.6% | ?
COCCn1cnnc1SCc1cccc(C(F)(F)F)c1 | / | -1.1 | / | / | / | /
CC(Sc1nnnn1C)C(=O)Nc1ccc(Oc2ccccc2)cc1 (stereo not given) | i | -1.5 | i | 13.2% | 0.5% | 15.8µM*
COc1cccc(-c2nc3ccccc3c(C)c2C#N)c1 | / | 0.1 | / | / | / | /
Cc1cc(NC(=O)[C@@H]2CCCN2S(=O)(=O)c2ccc(OC(C)C)cc2)no1 | / | -8.8 | / | / | / | /
SMILES | Abeta rescue | LDHA block | FUS yeast rescue | IDH1 R132H inh | aSyn rescue | TDP-43 yeast inh
CN(Cc1ccc(-c2ccc(Cl)cc2)o1)C(=O)CNC(=O)c1ccccc1 | / | -6.6 | / | / | / | /
Cc1sc(NC(=O)c2cc3ccccc3s2)c(C#N)c1C | / | 3.4 | / | / | / | /
CCCn1ncc2c(Nc3ccc(C)c(C)c3)ncnc21 | i | -2.8 | i | 17.8% | -11.6% | 11.2µM*
O=C(Oc1ccccc1/C=C\C(=O)c1cc2ccccc2o1)c1ccccc1 | i | -0.1 | / | 1.2% | 27.9% | 22.4µM*
Cc1ccc(Cn2c(SCC(=O)O)nc3c2c(=O)[nH]c(=O)n3C)cc1 | / | 2.5 | / | / | / | /
N#CC1=C(S)N(c2ccccc2)C(c2ccc(-c3cccc(Cl)c3)o2)NC1=O (stereo not given) | i | -0.8 | i | 41.4µM* | 10.9% | ?
COc1ccc(C(=O)c2sc(Nc3ccccc3)nc2C)cc1 | i | 2.1 | i | 10.2% | 12.0% | 25.1µM*
COCCNc1nc(NCc2cccc(Cl)c2)c2cnn(C)c2n1 | i | -1.5 | i | / | / | 11.7%
CC(=O)Nc1ccc(C(=O)Nc2ccc(S(=O)(=O)N3CCOCC3)cc2)cc1 | i | -1.7 | i | 1.9% | 3.0% | 22.6%
Cc1ccc(C2(c3ccc(C)cc3)SC(=S)c3ccccc32)cc1 | / | 0.8 | / | / | / | /
CS(=O)(=O)N(CC(=O)Nc1ccc(Br)cc1)c1cccc(Cl)c1Cl | / | -20.5 | / | / | / | /
CCN1CCN(C(=S)Nc2cccc(C(F)(F)F)c2)CC1 | i | -1.7 | i | 4.0% | -2.8% | 0.0%
COc1cc(/C=C(\C#N)C(N)=O)ccc1OS(=O)(=O)c1ccc(C)cc1 | i | -6.3 | i | -24.1% | -5.7% | 17.8µM*
Cc1ccc(/C=N/Nc2ccnc3cc(Cl)ccc23)s1 | / | 6.0 | / | / | / | /
CN1CCc2nc3sc(C(=O)Nc4ccccc4OC(F)(F)F)c(N)c3cc2C1 | i | 3.3 | ? | 7.6% | / | 17.8µM*
CCNC(=S)N/N=C/c1cc(C)ccc1C | 4.47µM* | -10.2 | i | 10.6% | 2.3% | 22.3%
Cc1nn(-c2ccc(Cl)c(Cl)c2Cl)c(=O)c2ccccc12 | i | -4.2 | i | 4.1% | 9.3% | 15.8µM*
Cc1ccccc1CN(C)CCc1ccccn1 | i | -32.1* | i | -8.2% | -8.8% | 12.0%
CC(=O)n1c(=O)c2ccccc2c(=O)n1-c1ccccc1 | i | -8.4 | i | 4.5% | -17.4% | 3.16µM*
CCCN1C(=O)/C(=c2\sc3nc(=O)c(Cc4ccc(C)cc4)nn3c2=O)c2ccccc21 | i | -0.2 | i | 3.8% | -4.7% | -30.4%
COc1ccc2c(C)c(CC(=O)N(C)C3CCS(=O)(=O)C3)c(=O)oc2c1 (stereo not given) | / | 5.7 | / | / | / | /
O=C(N/N=C\c1cccc([N+](=O)[O-])c1O)C1COc2ccccc2O1 (stereo not given) | i | 4.9 | i | -0.1% | 6.31µM* | 11.2µM*
